In PubChem BioAssay (Tox21):
Where “and” joins values, the source holds several entries; their conditions need not be identical. Identical values can stand only once. Values without a mark were called inactive. Records with an inconclusive call do not appear. Entries that show only a call come without a potency. Calls of active or inactive are those of the source. Calls follow the shape of the dose curve; as a rule, active = well fitted curve in the direction sought with a large enough effect in the repeat runs; inconclusive = weak or mixed curves; inactive = no such curve, though single readings can be large; an effect the other way counts as inactive or inconclusive.

Tests used:
[1] = Human pregnane X receptor (PXR) small molecule agonists, qHTS cell viability counter screen (AID 1346977); also: nearly all actives have a fitted effect of over 50% in size
Procedure, shortened: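 Same-well viability read: CellTiter-Fluor added after 23 hr compound exposure, fluorescence measured 1 hr later. Cells were PXR-Luc HepG2 seeded at 2,000/well in 5% charcoal-stripped FBS medium, rested 5 hr before dosing at 37 C.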

[2] = Caspase-3/7 induction in HepG2 cells by small molecules, qHTS assay (AID 1346978); also: nearly all actives have a fitted effect of over 15% in size; also: potency is read from the fitted curve at half-maximal effect
Procedure, shortened: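 Wild-type HepG2 cells (2,000/well) were settled 5 h at 37 C, 5% CO2, then exposed to compounds in DMSO for 17 h. Caspase-3/7 activity was read by luminescence 30 min after adding Caspase-Glo 3/7 reagent at room temperature.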

[3] = Caspase-3/7 induction in CHO-K1 cells by small molecules, qHTS cell viability counter screen (AID 1346979); also: nearly all actives have a fitted effect of over 35% in size; also: potency is read from the fitted curve at half-maximal effect
Procedure, shortened: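 Cytotoxicity counter screen: CellTiter-Fluor added to compound-treated wild-type CHO-K1 cells at 16 h (37C, 5% CO2), fluorescence measured 1 h later; same wells as caspase-3/7 measurement.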

[4] = Caspase-3/7 induction in CHO-K1 cells by small molecules, qHTS assay (AID 1346980); also: nearly all actives have a fitted effect of over 15% in size
Procedure, shortened: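 Wild-type cells were seeded at 1,500 per well and settled 5 hr at 37 C, 5% CO2, then exposed to DMSO-dissolved compounds for 17 hr. Caspase-Glo 3/7 reagent was added, and luminescence was read after 30min at room temperature.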

[5] = Caspase-3/7 induction in HepG2 cells by small molecules, qHTS cell viability counter screen (AID 1346981); also: series mostly up to about 92 µM; nearly all actives have a fitted effect of over 30% in size
Procedure, shortened: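 Counter screen for cytotoxicity: HepG2 exposed 16 hr to compounds, then CellTiter-Fluor viability signal (fluorescence, 1 hr reagent incubation).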

[6] = biological target: Nuclear receptor subfamily 1 group I member 2 (Homo sapiens) (UniProt O75469); assay: Human pregnane X receptor (PXR) small molecule agonists, qHTS assay (AID 1346982); also: nearly all actives have a fitted effect of over 35% in size; also: potency is read from the fitted curve at half-maximal effect
Nuclear receptor subfamily 1 group I member 2 (Homo sapiens), sequence (O75469 whole entry, looked up): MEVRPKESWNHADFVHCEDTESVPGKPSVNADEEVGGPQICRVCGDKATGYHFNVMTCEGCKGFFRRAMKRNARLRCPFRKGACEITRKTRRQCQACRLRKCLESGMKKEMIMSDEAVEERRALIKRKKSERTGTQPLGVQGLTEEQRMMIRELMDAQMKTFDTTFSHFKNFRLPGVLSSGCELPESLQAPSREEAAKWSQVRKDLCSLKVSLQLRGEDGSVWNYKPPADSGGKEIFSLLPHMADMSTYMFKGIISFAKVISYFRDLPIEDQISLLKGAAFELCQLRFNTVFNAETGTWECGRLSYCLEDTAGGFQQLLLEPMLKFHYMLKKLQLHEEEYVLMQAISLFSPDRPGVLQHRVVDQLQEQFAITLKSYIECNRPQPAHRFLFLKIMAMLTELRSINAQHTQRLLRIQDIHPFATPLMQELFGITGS
Procedure, shortened: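 Luminescence (ONE-Glo, 30 min RT) after 24 hr compound exposure of PXR-Luc HepG2 cells; cells rested 5 hr post-plating in 5% charcoal-stripped FBS medium.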

[7] = biological target: Cytochrome P450 2D6 (Homo sapiens) (UniProt P10635); assay: Cytochrome P450 Family 2 Subfamily D Member 6 (CYP2D6) small molecule antagonists: luciferase reporter qHTS assay (AID 1671196); also: nearly all actives have a fitted effect of over 50% in size; also: potency is read from the fitted curve at half-maximal effect
Cytochrome P450 2D6 (Homo sapiens), sequence (P10635 whole entry, looked up): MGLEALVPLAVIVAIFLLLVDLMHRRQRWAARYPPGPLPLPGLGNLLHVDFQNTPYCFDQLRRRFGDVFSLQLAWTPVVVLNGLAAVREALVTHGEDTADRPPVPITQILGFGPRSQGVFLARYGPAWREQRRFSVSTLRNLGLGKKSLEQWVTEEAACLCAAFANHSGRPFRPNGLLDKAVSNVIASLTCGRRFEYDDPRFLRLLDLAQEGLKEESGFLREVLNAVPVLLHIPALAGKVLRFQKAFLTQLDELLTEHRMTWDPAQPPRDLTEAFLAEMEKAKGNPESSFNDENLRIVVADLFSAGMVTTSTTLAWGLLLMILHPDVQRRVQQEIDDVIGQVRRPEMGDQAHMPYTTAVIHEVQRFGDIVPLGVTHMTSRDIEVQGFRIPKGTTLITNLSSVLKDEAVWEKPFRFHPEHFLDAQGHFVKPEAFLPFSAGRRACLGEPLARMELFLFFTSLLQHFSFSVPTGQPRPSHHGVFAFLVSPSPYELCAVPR
Procedure, shortened: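 Inhibition of CYP2D6 was gauged by loss of luminescence, since light produced tracks the luciferin generated from a proluciferin substrate. A 10 min room-temperature preincubation preceded 1 h NADPH-supported turnover.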

[8] = biological target: Nuclear receptor subfamily 1 group I member 2 (Rattus norvegicus) (UniProt Q9R1A7); assay: Rat pregnane X receptor (rPXR) activation by small molecules, qHTS assay (AID 1346983); settings: rPXR luciferase reporter cells, One-Glo luminescence, 24 h; max activation: active compounds read high; also: nearly all actives have a fitted effect of over 20% in size
Nuclear receptor subfamily 1 group I member 2 (Rattus norvegicus), sequence (Q9R1A7 whole entry, looked up): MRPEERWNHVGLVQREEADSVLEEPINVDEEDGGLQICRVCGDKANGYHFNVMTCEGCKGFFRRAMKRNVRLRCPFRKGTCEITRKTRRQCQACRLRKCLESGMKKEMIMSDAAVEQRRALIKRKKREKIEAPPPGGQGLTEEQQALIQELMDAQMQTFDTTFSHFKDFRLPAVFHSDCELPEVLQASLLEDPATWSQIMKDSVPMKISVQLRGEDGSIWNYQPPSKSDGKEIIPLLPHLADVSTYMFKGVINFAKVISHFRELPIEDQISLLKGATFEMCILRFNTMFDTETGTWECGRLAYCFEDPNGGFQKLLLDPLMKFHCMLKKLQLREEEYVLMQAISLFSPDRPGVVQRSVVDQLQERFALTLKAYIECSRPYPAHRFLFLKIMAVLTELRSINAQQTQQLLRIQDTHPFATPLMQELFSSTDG
Procedure, shortened: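 Cell-based rPXR luciferase reporter assay, 2,000 cells per well, rested 5hr at 37 C before compound addition in DMSO, then 24 hr at 37 C. One-Glo reagent was added and luminescence read after 30 min at room temperature.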

[9] = biological target: Nuclear receptor subfamily 1 group I member 2 (Homo sapiens) (UniProt O75469); assay: CYP3A4 induction through human pregnane X receptor (PXR) by small molecules, qHTS assay (AID 1346984); also: nearly all actives have a fitted effect of over 40% in size
Procedure, shortened: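 DPX-2 reporter cells; 24h cpd, 37C; Luciferin-IPA 3uM final x3h; One-Glo 30 min RT; lumi read.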

[10] = biological target: Nuclear receptor subfamily 1 group I member 2 (Homo sapiens) (UniProt O75469); assay: Human pregnane X receptor (PXR) activation by small molecules, qHTS assay (AID 1346985); also: nearly all actives have a fitted effect of over 40% in size
Procedure, shortened: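 DPX-2 cells (HepG2 co-transfected with a PXR response element and a CYP3A4-promoter luciferase construct) were seeded at 2,000 per well, rested 5 hr at 37C, then exposed to DMSO-dissolved compounds for 24 hr. Activation was read as luciferase luminescence.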

SMILES | Potency [1] | Potency [2] | Potency [3] | Potency [4] | Potency [5] | Potency [6] | Potency [7] | max activation [8] | Potency [9] | Potency [10]
C1COCCN1 | inactive | inactive | inactive | inactive | inactive | inactive | inactive |  |  | 
O=C(O)c1ccc(O)cc1 | inactive | inactive | inactive | inactive | inactive | inactive | inactive |  |  | 
NCCN | inactive | inactive | inactive | inactive | inactive | inactive | 31.7 µM (active) | -1.7% | inactive | inactive
CCC(Cc1c(I)cc(I)c(N)c1I)C(=O)O (stereo not given) | inactive | inactive | inactive | inactive | inactive |  | inactive | -1.5% | inactive | inactive
C[N+](C)(C)CCO | inactive | inactive | inactive | inactive | inactive |  | inactive |  |  | 
c1ccc2c(c1)ccc1cc3c(ccc4ccccc43)cc12 | inactive | inactive | inactive | inactive | inactive |  | inactive |  |  | 
O=C1CCc2ccccc2O1 | inactive | inactive | inactive | inactive | inactive |  | inactive |  |  | 
C=CCOC(=O)C(=C)C | inactive | inactive | inactive | inactive | inactive |  | inactive |  |  | 
CN(C)/N=N/c1nc[nH]c1C(N)=O | inactive | inactive | inactive | inactive | inactive | inactive | inactive | -1.32% | inactive | inactive
C[C@]12CC[C@@H]3c4ccc(O)cc4CC[C@H]3[C@@H]1CC[C@H]2O | inactive | 11.1 µM (active) | 49.4 µM (active) and 54.5 µM (active) | inactive | inactive |  | inactive |  |  | 
Brc1nc2ccccc2s1 | inactive | inactive | inactive | inactive | inactive | 60.9 µM (active) | inactive |  |  | 
COc1ccc(C(=O)c2ccccc2O)c(O)c1 | inactive | inactive | inactive | inactive | inactive |  |  |  |  | 
